# Measured values from PubChem BioAssay.
# Activity calls are given as the source filed them.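 The calls were made as follows: active = mean z-score across replicates of 1.96 or higher in either the MELAS or the Rieske mutant cell line; inactive = the rest.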
# Assay: survival rescue of mitochondrial mutant cells in low glucose, primary screen, MELAS cybrids, Rieske KO mouse fibroblasts, CellTiter-Glo (AID 1508586);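 also: test concentration not given here; z relative to plate mean and SD of compound and empty wells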
# Conditions: MELAS cybrid survival, CellTiter-Glo 48 h, stronger effect = higher value
row,Compound,z-score
1,COc1ccc2[nH]cc(CCC(=O)O)c2c1,0.323 (inactive)
2,COc1ccc(N2CCN(c3ncnc4sccc34)C(C)C2=O)cc1 (stereo not given),-0.528 (inactive)
3,O=C(Cn1nnc(-c2ccccc2)n1)Nc1ccnn1Cc1ccccc1,-0.218 (inactive)
4,Cc1sc2ncnc(-c3cccc4cccnc34)c2c1C,-0.544 (inactive)
5,Cc1nsc(NC(=O)N2CCC(C(O)CC(C)C)CC2)n1 (stereo not given),0.507 (inactive)
6,O=C(O)Cc1ccc(O)c([N+](=O)[O-])c1,0.677 (inactive)
7,Cc1cc(C(=O)N2CCc3[nH]nc(COc4ccccc4)c3C2)c(C)o1,-0.0896 (inactive)
8,CCN(Cc1nccn1C)C(=O)c1cc(-c2cnc(C)nc2)nc2cc(F)ccc12,-0.0942 (inactive)
9,OC(CNCC(O)C1CCc2cc(F)ccc2O1)C1CCc2cc(F)ccc2O1 (stereo not given),0.602
10,CN1CCN(Cc2ccc3nonc3c2)CC1CCO (stereo not given),-0.262 (inactive)
11,CN1CCN(Cc2cccc(-n3cccn3)c2)CC1CCO (stereo not given),-0.56 (inactive)
12,CC(O)Cc1cn(C2CCN(c3ncnc4nc[nH]c34)CC2)nn1 (stereo not given),-0.102 (inactive)
13,COc1ccc(-c2oc3c(CC=C(C)C)c(OC4OC(CO)C(O)C(O)C4O)cc(O)c3c(=O)c2OC2OC(C)C(O)C(O)C2O)cc1 (stereo not given),-0.309 (inactive)
14,COc1cccc2ncn(Cc3nc4ccccc4o3)c(=O)c12,-0.0437 (inactive)
15,COc1cc(N(C)CC2COc3ccccc3O2)nc(N)n1 (stereo not given),0.477 (inactive)
16,COc1cc(Cn2cnc3nccnc3c2=O)cc(OC)c1,-0.417 (inactive)
17,OCCNc1ncnc2oc(-c3ccccc3)c(-c3ccccc3)c12,0.83
18,Cc1nonc1CN(C)c1ncnc2nc[nH]c12,-0.379 (inactive)
19,COc1ccc(CCNCC(O)COc2cccc(C)c2)cc1OC (stereo not given),-1.33 (inactive)
20,CCc1cc(CN2CCN(C)C(CCO)C2)on1 (stereo not given),0.702 (inactive)

row,Compound,z-score
1,CCn1ccnc1CN(C)C(=O)c1cc(-c2cnc(N)nc2)nc2cc(C)ccc12,-0.0965 (inactive)
2,CN(C)CCC=C1c2ccccc2COc2ccc(CC(=O)O)cc21,-0.314 (inactive)
3,CC(=O)Nc1cccc(-c2nn(CC(=O)Nc3cnn(C)n3)c3ccccc23)c1,-0.345 (inactive)
4,Cc1nsc(NC(=O)N(C)Cc2cn[nH]c2-c2ccc(F)cc2)n1,0.225 (inactive)
5,O=C(O)c1ccc(O)cc1O,-0.11 (inactive)
6,COc1ccc(OC)c2c1c(C)cc(=O)n2C,-0.469 (inactive)
7,CCc1nc(NC(=O)NC(c2ccccc2)c2ccco2)nn1C (stereo not given),-0.443 (inactive)
8,Nc1nc(Nc2cccc(Cl)c2)sc1C(=O)c1ccc(F)cc1,1.64 (inactive)
9,NC1=NC(=O)C(=Cc2ccc(-c3ccc(C(=O)O)cc3)o2)S1,0.721 (inactive)
10,CN1CC2c3ccccc3Oc3ccc(Cl)cc3C2C1 (stereo not given),0.214 (inactive)
11,O=c1ccn2c(n1)OC1C(O)C(CO)OC12 (stereo not given),0.627 (inactive)
12,CCCn1ncc(NC(=O)Cn2cc(C)c(-c3cccc(Cl)c3)n2)n1,-0.0413 (inactive)
13,COc1ccccc1C(=O)N1CCC(n2cc(-c3ccccn3)nn2)CC1,0.129 (inactive)
14,NC(=O)NC(CCC(=O)O)C(=O)O (stereo not given),0.385 (inactive)
15,CCn1ncc(NC(=O)Cn2cc(-c3ncnc4ccsc34)cn2)n1,-0.432 (inactive)
16,CN(CCc1ccccn1)C(=O)c1ccc2sc(N)nc2c1,0.048 (inactive)
17,COc1ccc(C=CC(=O)O)cc1O,0.642 (inactive)
18,Cc1cc(=O)oc2cc(OC3OC(CO)C(O)C(O)C3O)ccc12 (stereo not given),0.734 (inactive)
19,CCn1ccnc1CN(C)C(=O)c1cc(-c2cnc(N)nc2)nc2c(C)cccc12,-1.11 (inactive)
20,CC(C)C(NC(=O)Cc1c[nH]c2ccccc12)C(=O)O (stereo not given),-1.19 (inactive)

# Same assay, conditions: Rieske KO mouse fibroblast survival, CellTiter-Glo 72 h
row,Compound,z-score
1,COc1ccc2[nH]cc(CCC(=O)O)c2c1,-0.35
2,COc1ccc(N2CCN(c3ncnc4sccc34)C(C)C2=O)cc1 (stereo not given),-0.443
3,O=C(Cn1nnc(-c2ccccc2)n1)Nc1ccnn1Cc1ccccc1,-0.596
4,Cc1sc2ncnc(-c3cccc4cccnc34)c2c1C,-0.845
5,Cc1nsc(NC(=O)N2CCC(C(O)CC(C)C)CC2)n1 (stereo not given),-0.186
6,O=C(O)Cc1ccc(O)c([N+](=O)[O-])c1,0.189
7,Cc1cc(C(=O)N2CCc3[nH]nc(COc4ccccc4)c3C2)c(C)o1,-0.219
8,CCN(Cc1nccn1C)C(=O)c1cc(-c2cnc(C)nc2)nc2cc(F)ccc12,-0.488
9,OC(CNCC(O)C1CCc2cc(F)ccc2O1)C1CCc2cc(F)ccc2O1 (stereo not given),2.88
10,CN1CCN(Cc2ccc3nonc3c2)CC1CCO (stereo not given),-0.13
11,CN1CCN(Cc2cccc(-n3cccn3)c2)CC1CCO (stereo not given),-0.308
12,CC(O)Cc1cn(C2CCN(c3ncnc4nc[nH]c34)CC2)nn1 (stereo not given),-1.64
13,COc1ccc(-c2oc3c(CC=C(C)C)c(OC4OC(CO)C(O)C(O)C4O)cc(O)c3c(=O)c2OC2OC(C)C(O)C(O)C2O)cc1 (stereo not given),0.107
14,COc1cccc2ncn(Cc3nc4ccccc4o3)c(=O)c12,-0.268
15,COc1cc(N(C)CC2COc3ccccc3O2)nc(N)n1 (stereo not given),-0.0472
16,COc1cc(Cn2cnc3nccnc3c2=O)cc(OC)c1,-0.582
17,OCCNc1ncnc2oc(-c3ccccc3)c(-c3ccccc3)c12,7.8
18,Cc1nonc1CN(C)c1ncnc2nc[nH]c12,-0.0852
19,COc1ccc(CCNCC(O)COc2cccc(C)c2)cc1OC (stereo not given),0.533
20,CCc1cc(CN2CCN(C)C(CCO)C2)on1 (stereo not given),-0.294

row,Compound,z-score
1,CCn1ccnc1CN(C)C(=O)c1cc(-c2cnc(N)nc2)nc2cc(C)ccc12,0.497
2,CN(C)CCC=C1c2ccccc2COc2ccc(CC(=O)O)cc21,0.569
3,CC(=O)Nc1cccc(-c2nn(CC(=O)Nc3cnn(C)n3)c3ccccc23)c1,0.241
4,Cc1nsc(NC(=O)N(C)Cc2cn[nH]c2-c2ccc(F)cc2)n1,-0.278
5,O=C(O)c1ccc(O)cc1O,-0.1
6,COc1ccc(OC)c2c1c(C)cc(=O)n2C,0.131
7,CCc1nc(NC(=O)NC(c2ccccc2)c2ccco2)nn1C (stereo not given),0.186
8,Nc1nc(Nc2cccc(Cl)c2)sc1C(=O)c1ccc(F)cc1,0.109
9,NC1=NC(=O)C(=Cc2ccc(-c3ccc(C(=O)O)cc3)o2)S1,-0.231
10,CN1CC2c3ccccc3Oc3ccc(Cl)cc3C2C1 (stereo not given),0.0022
11,O=c1ccn2c(n1)OC1C(O)C(CO)OC12 (stereo not given),-0.112
12,CCCn1ncc(NC(=O)Cn2cc(C)c(-c3cccc(Cl)c3)n2)n1,-0.435
13,COc1ccccc1C(=O)N1CCC(n2cc(-c3ccccn3)nn2)CC1,-0.319
14,NC(=O)NC(CCC(=O)O)C(=O)O (stereo not given),-0.000429
15,CCn1ncc(NC(=O)Cn2cc(-c3ncnc4ccsc34)cn2)n1,-0.147
16,CN(CCc1ccccn1)C(=O)c1ccc2sc(N)nc2c1,-0.377
17,COc1ccc(C=CC(=O)O)cc1O,-0.171
18,Cc1cc(=O)oc2cc(OC3OC(CO)C(O)C(O)C3O)ccc12 (stereo not given),-0.54
19,CCn1ccnc1CN(C)C(=O)c1cc(-c2cnc(N)nc2)nc2c(C)cccc12,1.17
20,CC(C)C(NC(=O)Cc1c[nH]c2ccccc12)C(=O)O (stereo not given),-0.306
